Test results reported in PubChem BioAssay (NCI).
About 83,000 compounds went through this panel and 20% of them were active in at least one assay; those are over-represented in the sample as a whole.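 Negative percent growth values reflect cell death: -40 means 40% of the cells present at the start died, and -100 means all died.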 A number with no mark means an inactive call. The source made the active and inactive calls. Rule for the calls: active = growth percent below 10; inactive = the rest.

system: RXF 393 renal; assay: NCI-60 one-dose screen, 48 h (100 = growth as untreated, 0 = no growth, -100 = all killed); settings: 10 µM unless noted

Row | SMILES | growth
1 | COc1cccc2cc(-c3nc(C4CCC(C(=O)O)CC4)n4ncnc(N)c34)[nH]c12 (stereo not given) | -23.8% (active)
2 | CNC(=O)c1cc(Oc2ccc3nc(NC(=O)Nc4ccc(Cl)c(C(F)(F)F)c4)sc3c2)ccn1 | -19.4% (active)
3 | C[C@@H](Oc1cc(-n2cnc3ccc(CN4CCN(C)CC4)cc32)sc1C(N)=O)c1ccccc1C(F)(F)F | 16.5%
4 | Oc1ccc(C(c2ccc(O)cc2)C(Cl)(Cl)Cl)cc1 | 101%
5 | C[C@H](NC(=O)c1c(N)nn2cccnc12)c1cc2cccc(C#Cc3cnn(C)c3)c2c(=O)n1-c1ccccc1 | -16% (active)
6 | COc1cc(CCc2cc(NC(=O)c3ccc(N4C[C@@H](C)N[C@@H](C)C4)cc3)n[nH]2)cc(OC)c1 | -10.1% (active)
7 | CNC(=O)CN1CCC(Oc2cc3c(Nc4cccc(Cl)c4F)ncnc3cc2OC)CC1 | 24%
8 | Cc1oc2c(C(=O)N/N=C\c3ccc(O)cc3O)c[nH]c2c1C | 39.3%
9 | CCCCCc1ccc(C)cc1OC(=O)CCl | 103%
10 | COc1cc2ncnc(Oc3cccc(NC(=O)Nc4cc(C(C)(C)C(F)(F)F)on4)c3)c2cc1OC | 16.7%
11 | COc1cc(Nc2ncc3c(n2)-c2ccc(Cl)cc2C(c2c(F)cccc2OC)=NC3)ccc1C(=O)O | 95%
12 | CC[C@H](Nc1ncnc2nc[nH]c12)c1nc2cccc(F)c2c(=O)n1-c1ccccc1 | 2.02% (active)
13 | CN1CCN(CCOc2cc(OC3CCOCC3)c3c(Nc4c(Cl)ccc5c4OCO5)ncnc3c2)CC1 | 31.6%
14 | Nc1nc(Nc2ccccc2)c(C=Nc2ccccc2)c(=O)[nH]1 | 91.7%
15 | CNC(=O)c1cc(Oc2cccc3nc(Nc4ccc(Oc5ccccc5)cc4)ccc23)ccn1 | 91.3%
16 | CN1CC[C@@H](c2c(O)cc(O)c3c(=O)cc(-c4ccccc4Cl)oc23)[C@@H]1CO | -62.8% (active)
17 | Cc1[nH]n(C(N)=S)c(=O)c1N=Nc1ccc(S(=O)(=O)Nc2ccncn2)cc1 | 108%
18 | COCCN1CCN(Cc2ccc(-c3n[nH]c4c3C(=O)c3c(NC(=O)NN5CCOCC5)cccc3-4)cc2)CC1 | -87.4% (active)

Row | SMILES | growth
19 | CN(c1ncccc1CNc1nc(Nc2ccc3c(c2)CC(=O)N3)ncc1C(F)(F)F)S(C)(=O)=O | -43.3% (active)
20 | COc1cc(N2CCC(N3CCN(C)CC3)CC2)ccc1Nc1ncnc(Nc2ccccc2S(=O)(=O)C(C)C)n1 | 133%
21 | O=C(COc1ccc(/C=C2\Cc3ccc(Cl)cc3C2=O)cc1)Nc1nccs1 | 98.2%
22 | O=C(c1ccc(/C=C/c2n[nH]c3ccccc23)cc1)N1CCNCC1 | -15.4% (active)
23 | O=C(O)C1(Cc2cccc(Nc3nccs3)n2)CCC(Oc2cccc(Cl)c2F)CC1 (stereo not given) | 82.1%
24 | Cc1cc(O)cc(-c2c(-c3ccnc(-c4cccnc4)c3)cnn2C)c1 | 54.4%
25 | Cc1c(CN2CCN(C(=O)[C@H](C)O)CC2)sc2c(N3CCOCC3)nc(-c3cnc(N)nc3)nc12 | -40.1% (active)
26 | CN1CCN(c2ccc(C(=O)Nc3n[nH]c4ccc(Cc5cc(F)cc(F)c5)cc34)c(NC3CCOCC3)c2)CC1 | -90.5% (active)
27 | C#Cc1cccc(Nc2ncnc3cc(OCCOC)c(OCCOC)cc23)c1 | 46.1%
28 | COc1ccc(Nc2ncccc2NC(=O)c2cn(Cc3cccc(Oc4ccccc4)c3)nn2)cc1 | 79.6%
29 | O=C1NC(=O)[C@@H](c2cn3c4c(cccc24)CCC3)[C@@H]1c1c[nH]c2ccccc12 | 6.54% (active)
30 | Cc1cc(-c2cc(O)ccc2Cl)cc2nnc(Nc3ccc(OCCN4CCCC4)cc3)nc12 | -73.4% (active)
31 | C=CCN(/C=C1/C(=O)O[C@H](COC)[C@@]2(C)C1=C(O)C(=O)C1=C2[C@H](OC(C)=O)C[C@]2(C)C(=O)CC[C@@H]12)CC=C | -41.1% (active)
32 | CNC(=O)c1nn(C)c2c1C(C)(C)Cc1cnc(Nc3ccc(N4CCN(C)CC4)cc3)nc1-2 | -48.2% (active)
33 | CC(C)Nc1cc(-c2c[nH]c(C(=O)N[C@H](CO)c3cccc(Cl)c3)c2)c(Cl)cn1 | 2.5% (active)
34 | COc1ccc(Cc2cc(-c3ccccc3C)n[nH]c2=O)cc1 | 99.2%
35 | CC(C)[C@@H]1CC[C@@H]2[C@@H]1[C@H](OC(=O)/C=C/c1ccccc1)[C@]1(C(C)C)C[C@@H](OC(=O)CO)[C@@]2(C)O1 | 23.4%
